# Experimental data: PubChem BioAssay AID1963576 (National Center for Advancing Translational Sciences (NCATS), 2024)
# Out of some 46,000 compounds screened, about 60 (0.1%) were called active. Inconclusive results (about 3%) are left out. The entries come from a sample that favours actives as a whole. A number with no mark means an inactive call. Calls come from the whole dose curve; as a rule, active = well fitted inhibition curve with a large enough effect; inconclusive = small, poorly fitted or top-dose-only effect; inactive = no such curve, though single readings can be large or run the other way.
# Assay: Primary qHTS assay for Inhibitors of ovarian cancer metastasis using an organotypic tumor microenvironment (TME) model.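 For Potency: count of GFP cancer cells still attached after washing and fixation.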 Note: nearly all actives have a fitted effect of over 65% in size.
# Conditions: SKOV3ip1-GFP adhesion/invasion on 3D omental model, fluorescence; series mostly up to 45.8 µM; activity change, negative = inhibition: at the top concentration
# Description: PI: Ernst Lengyel MD., Ph.D. Department of Obstetrics and Gynecology, Section of Gynecologic Oncology University of Chicago Medicine, Chicago, Illinois. The tumor microenvironment (TME) is a key determinant of metastatic efficiency. We performed a quantitative high-throughput screen (qHTS) of diverse medicinal chemistry tractable scaffolds (44,420 compounds) and pharmacologically active small molecules (386 compounds) using a layered organotypic, robust assay representing the ovarian cancer metastatic TME. This 3D model contains primary human mesothelial cells, fibroblasts, and extracellular matrix, to which fluorescently labeled ovarian cancer cells are added. Initially, 100 compounds inhibiting ovarian cancer adhesion/invasion to the 3D model in a dose-dependent manner were identified. Of those, eight compounds were confirmed active in five high-grade serous ovarian cancer cell lines and were further validated in secondary in vitro and in vivo biological assays. […] Specifically, NCGC00117362 and PP-121 inhibited ovarian cancer adhesion, invasion, and proliferation, whereas milciclib inhibited ovarian cancer invasion and proliferation. […] To evaluate the clinical potential of NCGC00117362, structure - activity relationship studies were performed. […] The three compounds identified have promise as therapeutics for prevention and treatment of ovarian cancer metastasis.
# PROTOCOL TABLE (as described by Inglese J, Shamu CE and Guy RK. 2007) SEQUENCE No. (e.g., 1, 2, 3, etc.); […] (e.g., Cells, Incubation, Reagent, etc.); VALUE; DESCRIPTION. 1; Cells; 4 uL; primary human omental fibroblast, black, clear bottom, low base, 1536-well Aurora assay plate. 2; Incubation; 48 hr; 37C. 3; Cells; 3 uL; 1,200 SKOV3ip1-GFP cells. 4; Compounds; 23nL; acoustic dispenser. 5; Incubation; 2 hr; room temperature. 6; Incubation; 16 hr; 37C. 7; Wash; 5 uL; 1x PBS. 8; Fixing; 5 uL; 4% paraformaldehyde (PFA). 9; Incubation; 15 min; room temperature 10; Wash, 5 uL; 1x PBS. 11; Detection; Fluorescence, excitation filter 488 nm, emission filter 509 nm. NOTES (numbers refer to Sequence numbers above) 1. For the 1,536-well format, 40 primary human omental fibroblasts and 400 mesothelial cells were seeded with 0.02 µg fibronectin and 0.02 µg collagen type I in 4 µL of growth media (2.3 mm2; Supplementary Fig. S1A). 2. Assay plates were incubated for 48 hours at 37 C. 3. After incubation, 1,200 SKOV3ip1-GFP were seeded in 3 µL of serum-free media (growth media minus FBS) on top of primary human omental cells. 4. Compounds or controls were added to each well immediately after the addition of the cancer cells. Compounds were screened in four doses (0.36-46 µmol/L), and the plates contained the positive control (Tomatine) in eight doses (0.035-75 µmol/L) and DMSO (equal volume controls) 5 - 6. The plates were incubated at room temperature for 2 hours and then at 37 degrees C for 16 hours. 7 - 10. Following incubation, the media were aspirated and each well washed with PBS (5 µL) and then fixed with 4% paraformaldehyde (PFA; 5 µL). After 15 minutes, the PFA solution was aspirated, PBS (5 µL) was added. 11. The number of GFP-labeled cells analyzed using a fluorescent cytometer TTP LabTech Acumen eX3 using 488 nm excitation filter and 509 nm emission filter. Data was normalized to the DMSO treated for negative and Tomatine treated wells for positive control. REFERENCES: Inglese J, Shamu CE and Guy RK, Reporting data from high throughput screening of small molecule libraries, Nature Chemical Biology, 2007, 3(8): 438-441. doi.org/10.1038/nchembio0807-438. Yasgar A, Shinn P, Jadhav A, Auld DS, Michael S, Zheng W, Austin CP, Inglese J and Simeonov A, Compound Management for Quantitative High-Throughput Screening. J. Assoc. Lab. Auto., 2008, 13: 79-89. doi: 10.1016/j.jala.2007.12.004.
# Potency is the fitted concentration of half-maximal effect.
SMILES,outcome,"activity change, negative = inhibition",Potency
COc1ccc(C2(C#N)CCC(C(=O)O)CC2)cc1OC1CCCC1 (stereo not drawn),,9.33%,
CCOc1ccc(NC(=O)c2cc3c(=O)n(Cc4cccs4)ccc3nc2C)cc1,,2.81%,
CCc1ccccc1NC(=O)CCOc1ccccc1,inactive,,
Cc1ccc(-c2nn3c(=O)cc(CN4CCN(C(=O)Nc5cccc(C(F)(F)F)c5)CC4)nc3s2)cc1,inactive,,
COc1cccc(CNC(=O)CN2C(=O)CCc3cc(S(=O)(=O)N4CCOCC4)ccc32)c1,,0.82%,
Cc1ccc(NC(=O)c2oc3ccc(S(=O)(=O)N4CCCCC4)cc3c2C)cc1Cl,,-11.1%,
COc1ccc(NC(C)=O)cc1NC(=O)CN1CCN(c2ccc(F)cc2)CC1,,3.17%,
O=C(CC1Oc2ccc(Cl)cc2NC1=O)NCc1ccccc1 (stereo not drawn),inactive,,
CC=CCC=CCCC(=O)[C@H]1O[C@@H]1C(N)=O,,-0.0997%,
Cc1ccc(-n2ncc3c(NCCCn4ccnc4)ncnc32)cc1Cl,,-4.11%,
CCCCS(=O)(=O)c1oc(-c2cccs2)nc1S(=O)(=O)c1ccccc1,,,2510 nM (active)
Cc1ccc(NC(=O)Cn2cnc3nc4c(cc3c2=O)CCCC4)cc1Cl,,-18.1%,
Cc1ccc2c(=O)c(C(=O)c3ccc(F)cc3)cn(CC(=O)NC3CCCCC3)c2n1,inactive,,
O=C(CCc1ccccc1)NCc1ccc2c(c1)CCN2C(=O)c1ccccc1,inactive,,
Cc1cccc(S(=O)(=O)c2cn(Cc3ccccc3)c3cc(N4CCOCC4)c(F)cc3c2=O)c1,,2.35%,
Cc1nc2c(-c3ccccc3)c(C)nn2c(C)c1CCC(=O)NCCc1ccccc1,,5.93%,
COc1ccc(C2=CC(c3ccccc3Cl)n3nc(-c4ccc(Cl)cc4)nc3N2)cc1 (stereo not drawn),inactive,,
COC(=O)c1ccc(OC)c(Cn2c(=O)n(Cc3ccccc3)c(=O)c3c2c2cc(OC)ccc2n3C)c1,,0.627%,
Cc1ccc(C)c(CNC(=O)c2cc3ccccn3n2)c1,,-2.96%,
COc1ccc2c(CNCCc3ccccc3C)c(C(=O)O)n(Cc3ccccc3C)c2c1,,1.4%,
Cc1cccc(N2CCN(C(=O)c3cc4c(=O)oc5ccccc5c4s3)CC2C)c1 (stereo not drawn),inactive,,
COc1ccc(NC(=O)COCc2cc(-c3ccco3)on2)cc1,,-4.51%,

SMILES,outcome,"activity change, negative = inhibition",Potency
Cc1nn(Cc2ccc(F)cc2)c(C)c1NC(=O)c1cc(CC(C)C)on1,inactive,,
COc1cc(C(=O)N2CCC(c3ccncc3)CC2)cc(OC)c1OC,,-0.392%,
COC(=O)c1cc(NC(=O)c2sc3ccccc3c2Cl)cc(C(=O)OC)c1,,0.94%,
CCOC(=O)N1CCc2c(sc3c2C(=O)NC(c2ccccc2F)N3)C1 (stereo not drawn),,-21.5%,
CCc1nc2nc(C)cc(Nc3ccc(F)c(Cl)c3)n2n1,,27.4%,
Cc1ccc(C)c(Nc2nnc(-c3ccc(C)c(S(=O)(=O)N4CCCCC4)c3)c3ccccc23)c1,,-1.28%,
CC(C)(C)c1[nH]cnc1C=c1[nH]c(=O)c(=Cc2ccccc2)[nH]c1=O,,0.182% [at 92.2 µM],
O=C(CSCc1cnn(-c2ccccc2)c1-n1cccc1)NCc1ccccc1Br,,0.114%,
Cc1ccc(S(=O)(=O)N2CCC(C(=O)Nc3cc(C)ccc3C)CC2)cc1,,-6.77%,
COc1ccc(CN2CCc3nc(Nc4ccccc4)ncc3C2)c(OC)c1OC,,-5.54%,
Cc1ccc2nc(N3CCN(c4cccc(Cl)c4)CC3)c3nnnn3c2c1,inactive,,
Cc1ccc(Cl)cc1NC(=O)NC1COc2ccccc2C1 (stereo not drawn),,-3.78%,
O=C(CCSCc1cccc(F)c1)NCc1ccccc1,inactive,,
COc1ccc2oc(=O)c(-c3cn4c(n3)sc3cc(OC)ccc34)cc2c1,,-7.31%,
CSc1oc(-c2cccs2)nc1S(=O)(=O)c1ccc(Br)cc1,,-2.14%,
CCc1ccccc1NC(=O)c1cnn(-c2ccc(F)cc2)c1C1CCNCC1,,1.55%,
CCN(Cc1ccccc1)C(=O)CCS(=O)(=O)c1ccc2c(c1)oc(=O)n2C,,8.58%,
O=C(CCCn1c(=O)c2cccn2c2cccnc21)NCc1ccc(F)cc1,inactive,,
CCOC(=O)c1ccccc1NC(=O)c1sc2nc(-c3ccc(F)cc3)cn2c1C,,12%,
CC(=O)O[C@]1(C(C)=O)CC[C@@H]2[C@@H]3C[C@H](C)C4=CC(=O)CC[C@]4(C)[C@H]3CC[C@@]21C,,20%,
CN1CCN(c2oc(-c3ccc(COc4ccc(Cl)cc4)o3)nc2C#N)CC1,,3.31%,
